Test results as given in PubChem BioAssay (Tox21).
Values joined by “and” are separate entries in the source; they are usually repeats but may differ in a detail not shown here. Equal entries are not always repeated. Records with an inconclusive call do not appear. Active and inactive are the calls of the source. The call rests on the fitted dose curve; in most records, active means well fitted curve in the direction sought with a large enough effect in the repeat runs; inconclusive means weak or mixed curves; inactive means no such curve, though single readings can be large; an effect the other way counts as inactive or inconclusive.

test system: not listed separately; experiment: qHTS assay to identify aromatase inhibitors - cell viability counter screen (AID 743084); settings: MCF-7 aro ERE viability, CellTiter-Fluor, 24 h; series mostly up to 70.3 µM; activity change, negative = cytotoxicity: at the top concentration;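 further: cells stimulated with testosterone during compound exposure; nearly all actives have a fitted effect of over 55% in size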
On the % scale 0 is the no-effect control and ±100 the full control effect.

| SMILES | activity change, negative = cytotoxicity | Potency |
| --- | --- | --- |
| O=Cc1cccc(Br)c1 | -0.153% [at 95 µM] (inactive) | – |
| CN1[C@@H]2CC[C@H]1CC(OC(=O)C(O)c1ccccc1)C2 (stereo partly specified) | – | inactive |
| CCCCCCCCN1CCCC1=O | 13.9% (inactive) | – |
| CC[N+](C)(CC)CCOC(=O)C1c2ccccc2Oc2ccccc21 | -9.44% (inactive) | – |
| CCOC(=O)OC(C)OC1=C(C(=O)Nc2ccccn2)N(C)S(=O)(=O)c2ccccc21 (stereo unspecified) | -11% (inactive) | – |
| CC(=O)NC(=O)c1ccccc1O | 5.33% (inactive) | – |
| CCCCCCCC1CCCC1=O (stereo unspecified) | -7.46% (inactive) | – |
| [Ca+2] | -1.93% (inactive) | – |
| CC(CO)(CO)[N+](=O)[O-] | 4.5% (inactive) | – |
| CCCc1ncc(C[n+]2ccccc2C)c(N)n1 | -5.47% [at 32.5 µM] (inactive) | – |
| CN1CC(=O)N/C1=N/C(=O)Nc1cccc(Cl)c1 | – | inactive |
| CC(C)(C)C(=O)Oc1ccc(S(=O)(=O)Nc2ccccc2C(=O)NCC(=O)O)cc1 | -1.37% (inactive) | – |
| Cc1ccc(-c2ncc(Cl)cc2-c2ccc(S(C)(=O)=O)cc2)cn1 | -15.2% (inactive) | – |
| CCCCN1C=CN(C)C1 | -3.72% [at 32.5 µM] (inactive) | – |
| NC(CCC(=O)O)C(=O)O (stereo unspecified) | 16.4% (inactive) | – |
| CC(CC=O)CC(C)(C)C (stereo unspecified) | 7.99% (inactive) | – |
| C[N+]1(C)[C@@H]2CC(OC(=O)[C@H](CO)c3ccccc3)C[C@H]1[C@@H]1O[C@@H]12 (stereo partly specified) | -2.2% (inactive) | – |
| CC(=O)c1ccc2ccccc2c1 | -23.3% (inactive) | – |
| CCCCc1ccc2c(n1)[C@@H](c1ccc(OC)cc1C[C@H](C)C(=O)O)[C@H](C(=O)O)[C@H]2c1ccc2c(c1)OCO2 | 3.58% (inactive) | – |

| SMILES | activity change, negative = cytotoxicity | Potency |
| --- | --- | --- |
| CN(C)[C@@H]1C(=O)C(C(=O)NCN2CCCC2)=C(O)[C@@]2(O)C(=O)C3=C(O)c4c(O)cccc4[C@@](C)(O)C3C[C@@H]12 (stereo partly specified) | – | inactive |
| NS(=O)(=O)Cc1noc2ccccc12 | -6.88% (inactive) | – |
| CN(C)C(=O)Oc1ccc[n+](C)c1 | -9.88% (inactive) | – |
| CCOC(=O)C1=NOC(c2ccccc2)(c2ccccc2)C1 | 15.7% (inactive) | – |
| CC/C=C\CCOC(C)OCC (stereo unspecified) | 10.3% (inactive) | – |
| CC(=O)C1CCCCC1=O (stereo unspecified) | 5.32% (inactive) | – |
| CCC1C(=O)OCC1Cc1cncn1C (stereo unspecified) | -3.02% (inactive) | – |
| O=S(=O)(O)c1cc(O)c(O)c(S(=O)(=O)O)c1 | 14% (inactive) | – |
| CCOc1ccccc1OCC | 9.65% (inactive) | – |
| CCCCCC(=O)OCCc1ccccc1 | -2.17% (inactive) | – |
| CN(C)CCCN(C)CCCN(C)C | -0.277% (inactive) | – |
| COc1ccc2cc1Oc1cc3c(cc1OC)CC[N+](C)(C)[C@H]3Cc1ccc(cc1)Oc1c(OC)c(OC)cc3c1[C@@H](C2)[N+](C)(C)CC3 | 7.66% (inactive) | – |
| CCCCCC(C)N (stereo unspecified) | 4.14% (inactive) | – |
| CCN[C@@H]1C[C@H](N)[C@@H](OC2OC(CN)=CCC2N)[C@H](O)[C@H]1O[C@H]1OC[C@](C)(O)[C@H](NC)[C@H]1O (stereo partly specified) | -3.75% (inactive) | – |
| O=[N+]([O-])c1ccc(/C=N\O)o1 | -2.35% (inactive) | – |
| CCN(Cc1ccccc1)c1ccccc1 | 1.38% (inactive) | – |
| CN(C)CCN(C)CCN(C)C | -0.011% (inactive) | – |
| CCN[C@H]1C[C@H](C)S(=O)(=O)c2sc(S(N)(=O)=O)cc21 | -0.105% (inactive) | – |
| O=C(CO)[C@@H](O)[C@H](O)[C@@H](O)CO | -0.486% (inactive) | – |

target: Aryl hydrocarbon receptor (Homo sapiens) (UniProt P35869); experiment: qHTS assay to identify small molecule that activate the aryl hydrocarbon receptor (AhR) signaling pathway (AID 743085); settings: HepG2 AhR-luc (HG2L7.5c1), luciferase, 24 h; series mostly up to 70.3 µM; activation: at the top concentration; further: nearly all actives have a fitted effect of over 15% in size; further: potency means the concentration at half of the fitted maximal effect;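 on activation: HG2L7.5c1 human HepG2 liver cells with stably integrated DRE-driven firefly reporter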
How it was run: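 HepG2 cells (HG2L7.5c1) stably carrying a firefly luciferase reporter driven by 20 dioxin responsive elements were exposed to compound for 24 h at 37C after a 5 h settling period; luminescence rise (ONE-Glo) indicated activation.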

Chain of Aryl hydrocarbon receptor (Homo sapiens) (P35869 whole entry, looked up): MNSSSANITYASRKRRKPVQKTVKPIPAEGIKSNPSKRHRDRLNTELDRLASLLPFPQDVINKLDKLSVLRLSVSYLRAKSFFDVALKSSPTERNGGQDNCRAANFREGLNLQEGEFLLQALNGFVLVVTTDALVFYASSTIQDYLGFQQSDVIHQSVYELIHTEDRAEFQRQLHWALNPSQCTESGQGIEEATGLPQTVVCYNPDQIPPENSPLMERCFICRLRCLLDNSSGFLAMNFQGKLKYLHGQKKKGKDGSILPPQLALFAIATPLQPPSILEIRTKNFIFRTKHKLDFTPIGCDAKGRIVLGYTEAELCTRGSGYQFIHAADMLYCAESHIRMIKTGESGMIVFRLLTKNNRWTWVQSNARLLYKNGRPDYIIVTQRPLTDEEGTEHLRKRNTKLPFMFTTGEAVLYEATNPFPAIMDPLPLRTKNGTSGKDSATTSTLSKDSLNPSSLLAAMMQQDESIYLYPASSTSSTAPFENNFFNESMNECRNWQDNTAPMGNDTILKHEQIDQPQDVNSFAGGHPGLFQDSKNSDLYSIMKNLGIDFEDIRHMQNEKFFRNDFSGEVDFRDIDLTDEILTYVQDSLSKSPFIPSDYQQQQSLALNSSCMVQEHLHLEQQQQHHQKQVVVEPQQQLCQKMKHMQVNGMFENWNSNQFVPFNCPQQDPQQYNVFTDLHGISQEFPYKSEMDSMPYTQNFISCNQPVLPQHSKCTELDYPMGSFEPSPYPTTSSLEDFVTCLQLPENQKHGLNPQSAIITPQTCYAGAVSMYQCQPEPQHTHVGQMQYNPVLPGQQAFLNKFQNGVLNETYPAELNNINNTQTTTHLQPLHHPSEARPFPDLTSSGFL

| SMILES | activation | Potency |
| --- | --- | --- |
| O=Cc1cccc(Br)c1 | -2.29% [at 95 µM] (inactive) | – |
| CN1[C@@H]2CC[C@H]1CC(OC(=O)C(O)c1ccccc1)C2 (stereo partly specified) | – | inactive |
| CCCCCCCCN1CCCC1=O | -0.2% (inactive) | – |
| CC[N+](C)(CC)CCOC(=O)C1c2ccccc2Oc2ccccc21 | -1.54% (inactive) | – |
| CCOC(=O)OC(C)OC1=C(C(=O)Nc2ccccn2)N(C)S(=O)(=O)c2ccccc21 (stereo unspecified) | 2.12% (inactive) | – |
| CC(=O)NC(=O)c1ccccc1O | 2.04% (inactive) | – |
| CCCCCCCC1CCCC1=O (stereo unspecified) | -0.417% (inactive) | – |
| [Ca+2] | -0.0735% (inactive) | – |
| CC(CO)(CO)[N+](=O)[O-] | -0.718% (inactive) | – |
| CCCc1ncc(C[n+]2ccccc2C)c(N)n1 | -1.27% [at 32.5 µM] (inactive) | – |
| CN1CC(=O)N/C1=N/C(=O)Nc1cccc(Cl)c1 | – | 26.6 µM (active) and 1.68 µM (active) |
| CC(C)(C)C(=O)Oc1ccc(S(=O)(=O)Nc2ccccc2C(=O)NCC(=O)O)cc1 | – | 11.9 µM (active) |
| Cc1ccc(-c2ncc(Cl)cc2-c2ccc(S(C)(=O)=O)cc2)cn1 | 0.416% (inactive) | – |
| CCCCN1C=CN(C)C1 | -5.92% [at 32.5 µM] (inactive) | – |
| NC(CCC(=O)O)C(=O)O (stereo unspecified) | 0.145% (inactive) | – |
| CC(CC=O)CC(C)(C)C (stereo unspecified) | -1.49% (inactive) | – |
| C[N+]1(C)[C@@H]2CC(OC(=O)[C@H](CO)c3ccccc3)C[C@H]1[C@@H]1O[C@@H]12 (stereo partly specified) | -1.34% (inactive) | – |
| CC(=O)c1ccc2ccccc2c1 | 4.1% (inactive) | – |
| CCCCc1ccc2c(n1)[C@@H](c1ccc(OC)cc1C[C@H](C)C(=O)O)[C@H](C(=O)O)[C@H]2c1ccc2c(c1)OCO2 | -0.0622% (inactive) | – |

| SMILES | activation | Potency |
| --- | --- | --- |
| CN(C)[C@@H]1C(=O)C(C(=O)NCN2CCCC2)=C(O)[C@@]2(O)C(=O)C3=C(O)c4c(O)cccc4[C@@](C)(O)C3C[C@@H]12 (stereo partly specified) | – | inactive |
| NS(=O)(=O)Cc1noc2ccccc12 | -0.959% (inactive) | – |
| CN(C)C(=O)Oc1ccc[n+](C)c1 | -0.939% (inactive) | – |
| CCOC(=O)C1=NOC(c2ccccc2)(c2ccccc2)C1 | -0.416% (inactive) | – |
| CC/C=C\CCOC(C)OCC (stereo unspecified) | -0.14% (inactive) | – |
| CC(=O)C1CCCCC1=O (stereo unspecified) | 0.178% (inactive) | – |
| CCC1C(=O)OCC1Cc1cncn1C (stereo unspecified) | -0.383% (inactive) | – |
| O=S(=O)(O)c1cc(O)c(O)c(S(=O)(=O)O)c1 | -0.472% (inactive) | – |
| CCOc1ccccc1OCC | -0.542% (inactive) | – |
| CCCCCC(=O)OCCc1ccccc1 | -0.426% (inactive) | – |
| CN(C)CCCN(C)CCCN(C)C | -0.345% (inactive) | – |
| COc1ccc2cc1Oc1cc3c(cc1OC)CC[N+](C)(C)[C@H]3Cc1ccc(cc1)Oc1c(OC)c(OC)cc3c1[C@@H](C2)[N+](C)(C)CC3 | -2.96% (inactive) | – |
| CCCCCC(C)N (stereo unspecified) | -2.09% (inactive) | – |
| CCN[C@@H]1C[C@H](N)[C@@H](OC2OC(CN)=CCC2N)[C@H](O)[C@H]1O[C@H]1OC[C@](C)(O)[C@H](NC)[C@H]1O (stereo partly specified) | 0.119% (inactive) | – |
| O=[N+]([O-])c1ccc(/C=N\O)o1 | 0.068% (inactive) | – |
| CCN(Cc1ccccc1)c1ccccc1 | 0.317% (inactive) | – |
| CN(C)CCN(C)CCN(C)C | 0.748% (inactive) | – |
| CCN[C@H]1C[C@H](C)S(=O)(=O)c2sc(S(N)(=O)=O)cc21 | -1.55% (inactive) | – |
| O=C(CO)[C@@H](O)[C@H](O)[C@@H](O)CO | 1.62% (inactive) | – |
